Measurements from the supplement of paper PMC10338343.
± gives the standard deviation. The full ranking holds about 6,600 sequences; the median of “pre-steady-state target cleavage rate” is about 0.07, and the highest 2% start at about 0.72. For the sample, the highest values were picked, then their nearest neighbours and some sequences at random.

Tested on: MIWI (PIWIL1) piRISC loaded with Kctd7 piRNA (30 nt)
Assay: pre-steady-state target cleavage rate (min^-1); MIWI and MILI are mouse PIWI proteins and EfPiwi is from a freshwater sponge; tags in brackets are library labels; higher = faster piRNA-guided slicing of the target
Settings: guide: Kctd7 piRNA 5'p-UGUUAAUCUCUCAGAGAAGGUGACAGUGAU; auxiliary factor: 500 nM mouse GTSF1
How it was run: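 A transcribed, DNA-blocked target RNA library (0.1 nM) and 1 nM active affinity-purified piRISC bearing one synthetic guide were incubated in HEPES–potassium acetate buffer at 33 °C for 0–8 or 0–960 min, either with or without 500 nM GTSF1 partner protein. Uncleaved targets were sequenced, normalised to depth and to weakly complementary targets, and pooled over three trials, with k3 capped at 0.0001 min^-1. The pre-steady-state cleavage rate was derived with a burst-and-steady-state fit.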

Sequence | pre-steady-state target cleavage rate
UAGUCUGUCACCUUCACUGAGAGAUUUUGA | 0.176 ± 0.046
AUCUCUGUCACCUUCUCUGAGAGUUUAACA | 0.711 ± 0.12
UAGACUGUCACCUUCUCUCUGAGAUUAACA | 0.0118 ± 0.0026
UAGUGACAGUGGAAGUCUGAGACAUAAACA | < 0.0001
UAGUGAGUCUCCUUCUCUGAGAGAUUUACA | 0.0124 ± 0.0051
UAGUGACUGACCUUCUCUGAGAGAUUAACA | 0.363 ± 0.037
UAGACUGUCACCUUCUCUGAGAGAUUAACG [g2:g27:cont:t1G] | 0.674 ± 0.034
UUCACUGUUCACCUUCUCUGAGAGAUUAACA | 0.633 ± 0.036
UACACUGUCACCUUCUCUGAGAGAUAUUGA [g6:g28:cont:t1A] | 0.0488 ± 0.017
UUCACUGUCACCAUUCUCUGAGAGAUUAACA | 0.725 ± 0.029
AUGACUGUCACCAUCUCUGAGAGAUUAACA | 0.817 ± 0.06
UAGUCUGUCACCUUCUCAGAGAGAUUUUGA | 0.0587 ± 0.02
UAGAGUGUCACCUACUCUGAGAGAUUAACA | 0.765 ± 0.042
UUCUCUGUCACGUUCUCUGAGAGAUUAACA | 0.564 ± 0.026
AUCUCUGUCACCUUGUCUGAGAGAUUAACA | 0.394 ± 0.06
UAGUCUAGUCACCUUCUCUGAGAGAUUAACA | 0.67 ± 0.035
UAGUGACUCACCUUCUCUGUGACAUUAACA | 0.0765 ± 0.0076
UAGACUGUCACGUUCUCUGAGUGAUUAACA | 0.00628 ± 0.0015
UUCACUGUCACGCUUCUCUGAGAGAUUAACA | 0.51 ± 0.02
UACACUGUCACCAUCUCUGAGAGAUUAACA | 0.532 ± 0.044
AUGACUGUCUCCUUCUCUGAGAGAUUAACA | 0.623 ± 0.037
UAGUGAGUGACCUUCUCAGAGAGAUUAACA | 0.226 ± 0.026

Sequence | pre-steady-state target cleavage rate
UACACUGUCACGUUCUCUGUGAGAUUAACA | 0.233 ± 0.014
AUCACUGUCACCAUCUCUGAGAGAUUAACA | 0.795 ± 0.048
UAGUCUGGUCACCUUCUCUGAGAGAUUAACA | 0.749 ± 0.046
UAGACUGUCACCUUCUCUGAGAGAUUAACC [g2:g27:cont:t1C] | 0.322 ± 0.03
UACACUGUCACCUUCACUGAGACAUUAACA | 0.19 ± 0.025
UAGUGACUCACCUUCUCUGAGUGAUUAACA | 0.0244 ± 0.0052
UAGUGACAGACCUUCUCUGAGAGACUAACA | 0.0225 ± 0.0061
UAGUGACAGUGUUUCUCUGAGAGAUUAACA | 0.00493 ± 0.0019
UAGUGACAGUCCUUCCUCUGAGAGAUUAACA | 0.27 ± 0.027
UUCACUCUCACCUUCUCUGAGAGAUUAACA | 0.54 ± 0.028
UAGUCUGUCACCUUCUCUGAGAGAUUAACA [g2:g26:cont:t1A] | 0.631 ± 0.026
UUGACUGUCACCUUCUCUGAGACAUUAACA | 0.0684 ± 0.0093
UAGUGAGUCACCUUCACUGAGAGAUUUACA | 0.203 ± 0.036
UACACUGUCACCUUCUCUGAGAGAUUAACA [g2:g28:cont:t1A] | 0.563 ± 0.039
UUCACUGUCACCUUCUCUGUGAGAUUUACA | 0.158 ± 0.027
UAGUGUGUCACCUUCUCUGAGUGAUUAUCA | 0.00944 ± 0.0044
UACACUGUCACCUUCUCUGAGAGAUGUAACA | 0.386 ± 0.051
UUCACUCACACCUUCUCUGAGAGAUUAAGA | 0.0618 ± 0.011
UAGACUGUCACCUUCUCUGUGACAUUAACA | 0.0186 ± 0.0033
UAGACAGUCACCUUCUCUGAGAGAUUAACA | 0.656 ± 0.033
UAGACUCUCACCUUCUCUGAGAGAUUAACA | 0.431 ± 0.029
UAGACUGUCACCGUCUCUGAGAGAUUAACA | 0.769 ± 0.037

Sequence | pre-steady-state target cleavage rate
UUCACUGUCACCUUGUCUGAGAGAUUUUGA | 1.06 ± 0.27
AUGACUGUCACCUACUCUGAGAGAUUAACA | 0.736 ± 0.042
UUCACUGGCACCUUCUCUGAGAGAUUAACA | 0.728 ± 0.15
UAGACUGUCACCUUCUCUGAGAGAUUUACA | 0.369 ± 0.049
UAGUGAGUCACCUUCACUCAGAGAUUAACA | 0.0317 ± 0.0057
UACACUGUCACCUUCUCUGAGAGAUUACCA | 0.152 ± 0.024
UUCACUGUCACCUUCUCUGAGAGAAAUACA | 0.179 ± 0.038
UAGUCUGUCACCAUUCUCUGAGAGAUUAACA | 0.601 ± 0.03
AUCACUGUCACCUUCUCUGAGAGAAUUAACA | 0.738 ± 0.13
AACACUCUCACCUUCUCUGAGAGAUUAACA | 0.564 ± 0.035
AAGACUGUCACCUUCUCUGAGAGAUUAACA | 0.786 ± 0.036
AUUACUGUCACCUUCUCUGAGAGAUUAACA | 0.713 ± 0.032
AUCACUGUCACCUUUUCUGAGAGAUUAACA | 0.748 ± 0.029
AUCACUGUCACCUUGUCUGAGAGAUAAACA | 0.552 ± 0.085
UAGUCUGUCACCUUCUGUGAGAGAUAAACA | 0.0539 ± 0.0081
AUCACUGUCACGUUCACUGAGAGAUUAACA | 0.44 ± 0.025
UACUCUGUCACCUUCUCUGAGAGAUUUUGA | 0.0843 ± 0.017
UUUACUGUCACCUUCUCUGAGAGAUUAACA | 0.708 ± 0.026
UACACUGUCACCUUCUCUGAGAGAUUAACG [g2:g28:cont:t1G] | 0.566 ± 0.047
UAGACUGUCACCUACUCUGAGAGUUUAACA | 0.147 ± 0.023
UAGUGUGUCACCUUCUCUGAGAGAUUAUCA | 0.219 ± 0.026
UAGUCUGUGACCUUCUGUGAGAGAUUAACA | 0.399 ± 0.028

Sequence | pre-steady-state target cleavage rate
AUCUACUGUCACCUUCUCUGAGAGAUUAACA | 0.719 ± 0.041
UACACUGAGACCUUCUCUGAGAGAUUAUGA | 0.0374 ± 0.015
AUCACUCGUCACCUUCUCUGAGAGAUUAACA | 0.747 ± 0.043
UAGUGUGUCACCUACUCUGAGAGAUUAACA | 0.598 ± 0.054
UUCACUGUACACCUUCUCUGAGAGAUUAACA | 0.655 ± 0.033
UUCACUGUCACCUUCUCUGAGAGUUUAUGA | 0.71 ± 0.18
UAGACUGUUACCUUCUCUGAGAGAUUAACA | 0.745 ± 0.039
UACACUGUCACCUUCUCUGAGGGAUUAACA | 0.611 ± 0.033
UAGACUGUCACCUUCUCUCUCUCUAAUUGA [g13:g27:cont:t1A] | < 0.0001
AUCACUGUCAGGUUCUCUGAGAGAUUAACA | 0.653 ± 0.043
UACACUGUCACACUUCUCUGAGAGAUUAACA | 0.544 ± 0.023
UAGAGACUCACCUUCUCUGAGAGAUUAUGA | 0.0764 ± 0.014
UAGUGACAGUGGAAGUCUGAGAUAUUAACA | < 0.0001
UACACUGUCACAUUCUCUGAGAGAUUAACA | 0.676 ± 0.036
UACACGGUCACCUUCUCUGAGAGAUUAACA | 0.593 ± 0.027
AUCACUGUCAGCUUCUCUGAGAGUUUAACA | 0.149 ± 0.018
UAGACUGUCACCUUGUCUGAGAGAUUAUCA | 0.643 ± 0.1
AUCACUCUCACCUUCUCUGAGAGAUUAUGA | 0.049 ± 0.018
UUCACUGUCACCUUUUCUGAGAGAUUAACA | 0.679 ± 0.028
UAGUCUGUCACCAUCUCUGAGAGAUUAACA | 0.667 ± 0.038
